In PubChem BioAssay (NCATS):
Inconclusive results are not listed. Active and inactive are the calls of the source. Unless noted, calls follow the shape of the dose curve; as a rule, active = well fitted curve in the direction sought with a large enough effect; inconclusive = small, poorly fitted or top-dose-only effect, or another doubt; inactive = no such curve, though single readings can be large; an effect the other way counts as inactive or inconclusive.

Experiments:
[1] = molecular target: Lysosomal acid glucosylceramidase (Homo sapiens) (UniProt P04062); assay: Glucocerebrosidase-p2 (AID 348; in the data active = potency below about 10 µM; also: potency is read from the fitted curve at half-maximal effect); details: purified GBA, blue fluorogenic substrate, 40 min
In short: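 Normal human glucocerebrosidase (0.2 nM) with blue fluorogenic substrate (80 uM final) in citrate/phosphate pH 5.9 with 10mM sodium taurocholate, 0.01% tween-20; 40 min RT, NaOH/glycine stop; fluorescence Ex 365/Em 440; AC50 from a titration from 0.6 nM upwards.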

[2] = AP1 Signaling Pathway (AID 357; active = well fitted curve in either direction with a large enough effect, not every such curve was filed as active;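 also: ME-180 reporter cells stimulated with EGF at its EC50 level; % is scaled to controls: 0 for no effect and ±100 for the full control effect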); details: ME-180 AP-1-bla reporter, EGF-induced, beta-lactamase ratio, 5 h; at 7.69 µM (top of the series) unless noted
In short: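 Cells are seeded overnight, exposed to compound titrations and an EC50 level of EGF for 5 hours at 37 °C, then loaded with CCF4 dye for 2.5 hours. Beta-lactamase activity under the AP-1 element is read as a blue/green ratio.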

[3] = molecular target: Cytochrome P450 1A2 (Homo sapiens) (UniProt P05177); assay: p450-cyp1a2 (AID 410; calls by dose curve; also: potency is read from the fitted curve at half-maximal effect;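 as to activity change, negative = inhibition: -100% = full effect of reference inhibitor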); details: recombinant CYP1A2, luciferin-ME demethylation, luminescence; series mostly up to 57 µM
In short: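 O-Demethylation of luciferin 6' methyl ether by human CYP1A2 is monitored as luciferase luminescence. Substrate sits at Km (100uM); enzyme is 20nM. Values are scaled to 57 uM furafylline as maximal inhibition.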

[4] = NFAT Signaling Pathway (AID 444; active = well fitted curve in either direction with a large enough effect, not every such curve was filed as active;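 also: carbachol stimulus at about its EC50 of 1 µM final; % is scaled to controls: 0 for no effect and ±100 for the full control effect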); details: Jurkat NFAT-bla M1, carbachol, beta-lactamase ratio, 5 h; at 7.69 µM (top of the series) unless noted
In short: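 Jurkat cells carrying an NFAT-driven β-lactamase reporter and co-transfected muscarinic M1 receptor were treated with compound plus carbachol (1 uM final, an EC50 level) for 5 h at 37 °C. CCF4 loading followed for 1 h at RT; 460/530 nm ratio gave %activity.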

[5] = Stat Signaling Pathway (AID 446; active = well fitted curve in either direction with a large enough effect, not every such curve was filed as active;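 also: ME-180 cervical cancer cells given 40 pM IL-6 alongside compound; SIE-controlled beta-lactamase reporter measured as 460/530 nm FRET emission ratio; % is scaled to controls: 0 for no effect and ±100 for the full control effect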); details: ME-180 SIE beta-lactamase reporter, IL-6 stimulated, 5 h; at 7.69 µM (top of the series) unless noted
In short: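 Emission at 460 and 530 nm (excitation 405 nm) reports SIE-controlled beta-lactamase in ME-180 cells. Cells received compound with 40 pM IL-6 for 5 hrs at 37 C; data scaled between 300 pM IL-6 and 125 nM JAK-inhibitor controls.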

[6] = molecular target: Glucocorticoid receptor (Homo sapiens) (UniProt P04150); assay: GR-EFC Redistribution (AID 451; calls by dose curve; also: potency is read from the fitted curve at half-maximal effect); details: CHO-K1 GR-EFC translocation, beta-gal luminescence, 2 h
In short: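 CHO-K1 cells stably expressing nuclear-localized β-gal enzyme acceptor and GR fused C-terminally to the enzyme donor fragment; ligand-driven nuclear translocation restores β-gal by complementation. Compounds titrated up to 46 uM final, 2 h at 37 °C; luminescence read.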

[7] = molecular target: Mitogen-activated protein kinase 10 (Mus musculus) (UniProt Q61831); assay: JNK3 AlphaScreen Assay (AID 530; active = well fitted curve in either direction with a large enough effect, not every such curve was filed as active;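 also: kinase came from lysate of stimulated human HepG2 cells; signal reports phosphorylation of biotinylated GST-cJun 1-79 at Ser73 with 10 µM ATP; % is scaled to controls: 0 for no effect and ±100 for the full control effect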); details: JNK3 lysate, c-Jun phosphorylation; series mostly up to 57.1 µM
In short: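 Phosphorylation of biotinylated GST-cJun(1-79) at Ser73 is measured by AlphaScreen proximity luminescence. Enzyme is JNK3 in HepG2 lysates activated with interleukin-1beta and tumor necrosis factor alpha; ATP is 10 uM final.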

[8] = molecular target: 3',5'-cyclic-AMP phosphodiesterase 4B (Homo sapiens) (UniProt Q07343); assay: qHTS Assay for Inhibitors of PDE-IV (AID 607; active = well fitted activation curve with a large enough effect in the main read-out, with a control signal flat, not every such curve was filed as active; also: % of control where 0% means no effect); details: HEK293 ACTOne CNG channel cells, membrane potential fluorescence; series mostly up to 22.9 µM
In short: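 The readout is membrane depolarisation from a cAMP-sensing CNG channel, detected with a potential dye at ex 535/em 590. Cells were HEK293-derived (endogenous PDE-IV) at 1000 cells/well, titrated up to 22.9 uM final.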

[9] = molecular target: Cytochrome P450 3A4 (Homo sapiens) (UniProt P08684); assay: qHTS Assay for Inhibitors and Substrates of Cytochrome P450 3A4 (AID 884); details: recombinant CYP3A4, Luciferin-PPXE luminescence; series mostly up to 57.1 µM; also: potency is read from the fitted curve at half-maximal effect; nearly all actives have a fitted effect of over 50% in size
In short: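 Luminescent readout of luciferin produced by CYP3A4 (20 nM) dealkylation of Luciferin-PPXE, 25 uM (its KM). NADPH-driven reaction ran 60 min at RT after 10 min compound preincubation; data scaled to 57 uM ketoconazole as 100% inhibition.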

[10] = molecular target: Cytochrome P450 3A4 (Homo sapiens) (UniProt P08684); assay: qHTS Assay for Activators of Cytochrome P450 3A4 (AID 885); details: recombinant CYP3A4, Luciferin-PPXE luminescence, 60 min; series mostly up to 57.1 µM; also: nearly all actives have a fitted effect of over 65% in size
In short: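 Activators are scored by enhanced luminescence from CYP3A4 conversion of luciferin-PPXE (25uM, equal to KM) to luciferin, after 60 min at RT with an NADPH-regenerating system.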

[11] = qHTS Assay for Lipid Storage Modulators (AID 1519; calls by dose curve); details: Drosophila S3 cells, BODIPY lipid droplet/cell ratio, laser cytometry, cells loaded with oleic acid; for activity change, negative = inhibition: at 57.5 µM (top of the series)
In short: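 Cells seeded at 5,000 per well were treated with compounds over a concentration series and loaded with oleic acid (400 uM, as added). Lipid droplet fluorescence (488 nm excitation, 500-530 nm channel) was read by laser-scanning cytometry and normalized to 20 uM Triacsin C.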

[12] = molecular target: Dual specificity protein kinase CLK4 (Homo sapiens) (UniProt Q9HAZ1); assay: qHTS Assay for Inhibitors of CDC-like Kinase 4 (Kinase-Glo Assay) (AID 1770); details: recombinant Clk4, Kinase-Glo ATP depletion luminescence; series mostly up to 66.7 µM; also: nearly all actives have a fitted effect of over 65% in size; also: potency is read from the fitted curve at half-maximal effect
In short: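 Recombinant human Clk4 (25 nM) phosphorylated RS repeat peptide (100 uM) with 1 uM ATP in Tris pH 7.5/MgCl2/EGTA/DTT/Triton buffer for 4.5 h at room temperature. Residual ATP was quantified by Kinase-Glo luciferase luminescence.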

[13] = molecular target: Dual specificity protein kinase CLK4 (Homo sapiens) (UniProt Q9HAZ1); assay: qHTS Assay for Inhibitors of CDC-like Kinase 4 (ADP-Glo Assay) (AID 1771); details: recombinant CLK4, ADP-Glo luminescence; series mostly up to 80 µM; also: nearly all actives have a fitted effect of over 70% in size; also: potency is read from the fitted curve at half-maximal effect
In short: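 Compounds are pin-transferred onto substrate mix (100 uM RS peptide, 1 uM ATP), then 25 nM Clk4 is added. After 1 hr at room temperature, ADP-Glo reagent runs 45 min, detection reagent 30 min, then luminescence is read.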

[14] = molecular target: Dual specificity protein kinase CLK4 (Homo sapiens) (UniProt Q9HAZ1); assay: qHTS Assay for Inhibitors of CDC-like Kinase 4 (ADP-FP Assay) (AID 1795); details: Transcreener ADP fluorescence polarization; series mostly up to 50 µM; also: nearly all actives have a fitted effect of over 60% in size; also: potency is read from the fitted curve at half-maximal effect
In short: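 Recombinant human Clk4 (6.25 nM) phosphorylated RS repeat peptide (100 uM) with 1 uM ATP in Tris pH 7.5/MgCl2/EGTA/DTT/Triton buffer for one hour. ADP was quantified by Transcreener competitive fluorescence polarization against an ADP calibration curve.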

[15] = molecular target: Ubiquitin carboxyl-terminal hydrolase 1 (Homo sapiens) (UniProt O94782); assay: Inhibitors of USP1/UAF1: Pilot qHTS (AID 504865); details: purified USP1/UAF1, Ub-rhodamine cleavage fluorescence; series mostly up to 54.9 µM;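 also: rhodamine fluorescence freed from ubiquitin-rhodamine substrate followed over time; top concentration of the series differs between compounds; % is scaled to controls: 0 for no effect and ±100 for the full control effect; nearly all actives have a fitted effect of over 35% in size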
In short: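 USP1/UAF1 complex (1nM) preincubated with compound 15 min at room temperature, then Ub-Rho substrate (150nM final) added. Fluorescence read kinetically at 480/540 nm, 6 reads every 60 seconds. Buffer: 50mM HEPES pH 7.8, 0.5mM EDTA, 0.1 mg/ml BSA, 1mM TCEP, 0.01% Tween-20.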

[16] = Primary qHTS for small molecule stabilizers of the endoplasmic reticulum resident proteome: Secreted ER Calcium Modulated Protein (SERCaMP) assay (AID 1508630); details: SH-SY5Y GLuc-SERCaMP (Gaussia luciferase released on ER calcium loss) secretion, thapsigargin, luminescence; series mostly up to 38.4 µM; also: % is scaled to controls: 0 for no effect and ±100 for the full control effect
In short: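 The SH-SY5Y reporter protocol was run at 3 concentrations up to 38.3 uM (primary) or 11 concentrations (follow-up): 16 h compound, 100 nM thapsigargin for 4 h, then extracellular luciferase luminescence.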

[17] = molecular target: Glucocorticoid receptor (Homo sapiens) (UniProt P04150); assay: GR-GFP Redistribution (AID 450;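 active = compounds whose dose series gives a full or clear partial fitted curve of increased nuclear translocation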; also: potency is read from the fitted curve at half-maximal effect); details: U2OS GR-GFP nuclear translocation, laser cytometry, 2 h
[18] = molecular target: Cytochrome P450 2C9 (Homo sapiens) (UniProt P11712); assay: qHTS Assay for Inhibitors and Substrates of Cytochrome P450 2C9 (AID 883); details: recombinant CYP2C9, luciferin-H luminescence, 60 min; series mostly up to 57.1 µM; also: % is scaled to controls: 0 for no effect and ±100 for the full control effect; nearly all actives have a fitted effect of over 60% in size
In short: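 CYP2C9 deoxyluciferin hydroxylation, 37C, 60 min with NADPH regeneration; 10nM enzyme, 100uM Luciferin-H (KM). Glo detection reagent stopped reaction; luminescence normalized to sulphaphenazole (57uM) full inhibition.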

[19] = molecular target: Cytochrome P450 2C19 (Homo sapiens) (UniProt P33261); assay: qHTS Assay for Inhibitors and Substrates of Cytochrome P450 2C19 (AID 899); details: recombinant CYP2C19, luciferin-H EGE luminescence; series mostly up to 57.1 µM; also: potency is read from the fitted curve at half-maximal effect; nearly all actives have a fitted effect of over 60% in size
In short: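 In 50mM KPO4, the reaction held 5nM enzyme and KM-level (10uM) Luciferin-H EGE; it ran 60 min at 37C after NADPH regeneration and a 10 min compound preincubation. Luminescence values were scaled to 57uM ketoconazole as complete inhibition.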

[20] = qHTS Assay for Identification of Small Molecule Agonists for Hypoxia Response Element Signaling Pathway (AID 914; active = well fitted activation curve with a large enough effect in the signal ratio, with a control signal flat, not every such curve was filed as active; the % refers to the signal ratio; also: % of control where 0% means no effect); details: ME-180 (cervical carcinoma) HRE-bla reporter, beta-lactamase ratio, CoCl2, 17 h; activation: stronger effect = higher value
In short: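 Cells were plated overnight, pin-dosed with compound in a titration series, co-stimulated with EC50 CoCl2 and incubated 17 hours at 37 degrees Celsius. CCF4 substrate was then loaded, and AC50 values came from the 460nm/530nm ratio.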

[21] = measured here: cell count channel max response
[22] = measured here: lipid channel max response

Sequence of Lysosomal acid glucosylceramidase (Homo sapiens) (P04062 whole entry, looked up): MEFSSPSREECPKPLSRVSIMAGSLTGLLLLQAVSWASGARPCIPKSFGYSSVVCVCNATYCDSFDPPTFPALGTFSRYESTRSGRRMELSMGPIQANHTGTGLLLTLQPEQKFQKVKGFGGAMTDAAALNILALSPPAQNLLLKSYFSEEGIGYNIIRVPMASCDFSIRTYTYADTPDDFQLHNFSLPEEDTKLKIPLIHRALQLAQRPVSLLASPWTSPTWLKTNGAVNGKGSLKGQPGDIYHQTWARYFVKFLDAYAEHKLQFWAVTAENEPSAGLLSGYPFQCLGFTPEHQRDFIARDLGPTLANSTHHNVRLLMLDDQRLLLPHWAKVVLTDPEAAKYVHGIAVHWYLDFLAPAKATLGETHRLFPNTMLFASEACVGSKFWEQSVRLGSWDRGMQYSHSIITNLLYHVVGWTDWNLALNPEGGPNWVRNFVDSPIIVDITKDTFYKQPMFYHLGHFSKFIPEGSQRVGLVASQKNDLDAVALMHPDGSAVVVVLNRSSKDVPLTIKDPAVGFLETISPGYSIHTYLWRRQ
Sequence of Cytochrome P450 1A2 (Homo sapiens) (P05177 whole entry, looked up): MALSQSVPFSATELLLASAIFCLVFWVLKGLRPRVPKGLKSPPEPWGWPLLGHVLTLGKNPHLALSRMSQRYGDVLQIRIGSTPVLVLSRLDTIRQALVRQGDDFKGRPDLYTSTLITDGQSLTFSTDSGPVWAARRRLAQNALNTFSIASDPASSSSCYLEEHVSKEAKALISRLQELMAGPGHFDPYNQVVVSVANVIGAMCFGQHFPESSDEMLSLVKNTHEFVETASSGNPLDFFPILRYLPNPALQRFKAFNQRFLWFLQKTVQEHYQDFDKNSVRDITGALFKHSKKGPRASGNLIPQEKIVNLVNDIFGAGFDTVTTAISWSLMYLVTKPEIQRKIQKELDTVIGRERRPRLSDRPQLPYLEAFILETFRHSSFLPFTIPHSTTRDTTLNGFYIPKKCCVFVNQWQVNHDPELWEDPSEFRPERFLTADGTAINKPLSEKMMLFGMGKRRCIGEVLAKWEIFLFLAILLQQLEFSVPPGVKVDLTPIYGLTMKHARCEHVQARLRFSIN
Sequence of 3',5'-cyclic-AMP phosphodiesterase 4B (Homo sapiens) (Q07343 whole entry, looked up): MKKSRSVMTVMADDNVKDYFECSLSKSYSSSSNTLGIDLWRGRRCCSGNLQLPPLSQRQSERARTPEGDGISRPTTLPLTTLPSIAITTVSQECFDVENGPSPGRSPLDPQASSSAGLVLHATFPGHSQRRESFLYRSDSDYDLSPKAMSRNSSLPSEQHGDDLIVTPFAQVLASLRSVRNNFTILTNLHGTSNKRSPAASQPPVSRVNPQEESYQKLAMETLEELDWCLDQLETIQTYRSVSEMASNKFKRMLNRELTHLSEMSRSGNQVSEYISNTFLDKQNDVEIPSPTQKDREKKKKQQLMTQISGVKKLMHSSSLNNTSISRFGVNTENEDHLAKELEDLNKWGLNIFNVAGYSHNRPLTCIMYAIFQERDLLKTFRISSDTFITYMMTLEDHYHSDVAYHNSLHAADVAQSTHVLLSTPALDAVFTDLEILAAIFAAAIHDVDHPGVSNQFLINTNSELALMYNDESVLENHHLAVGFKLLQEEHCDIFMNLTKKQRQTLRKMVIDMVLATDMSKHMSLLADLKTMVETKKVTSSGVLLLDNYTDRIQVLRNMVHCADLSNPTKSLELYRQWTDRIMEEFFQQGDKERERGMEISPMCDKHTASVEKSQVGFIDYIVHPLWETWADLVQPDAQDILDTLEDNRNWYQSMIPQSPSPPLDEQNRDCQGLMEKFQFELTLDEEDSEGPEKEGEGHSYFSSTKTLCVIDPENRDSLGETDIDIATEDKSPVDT
Sequence of Dual specificity protein kinase CLK4 (Homo sapiens) (Q9HAZ1 whole entry, looked up): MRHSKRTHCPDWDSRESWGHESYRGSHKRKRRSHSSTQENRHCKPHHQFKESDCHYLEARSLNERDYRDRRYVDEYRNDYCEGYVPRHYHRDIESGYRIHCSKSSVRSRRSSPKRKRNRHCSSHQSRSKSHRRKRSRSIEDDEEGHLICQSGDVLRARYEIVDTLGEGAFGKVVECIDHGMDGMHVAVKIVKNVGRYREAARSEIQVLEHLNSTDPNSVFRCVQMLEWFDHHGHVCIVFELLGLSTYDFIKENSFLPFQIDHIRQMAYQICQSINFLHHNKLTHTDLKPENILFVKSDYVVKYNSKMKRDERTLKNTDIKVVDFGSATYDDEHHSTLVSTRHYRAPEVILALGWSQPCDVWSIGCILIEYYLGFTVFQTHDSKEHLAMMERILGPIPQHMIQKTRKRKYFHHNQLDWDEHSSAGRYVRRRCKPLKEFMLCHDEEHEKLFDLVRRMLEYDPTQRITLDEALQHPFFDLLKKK
Sequence of Glucocorticoid receptor (Homo sapiens) (P04150 whole entry, looked up, the tested form may be a part): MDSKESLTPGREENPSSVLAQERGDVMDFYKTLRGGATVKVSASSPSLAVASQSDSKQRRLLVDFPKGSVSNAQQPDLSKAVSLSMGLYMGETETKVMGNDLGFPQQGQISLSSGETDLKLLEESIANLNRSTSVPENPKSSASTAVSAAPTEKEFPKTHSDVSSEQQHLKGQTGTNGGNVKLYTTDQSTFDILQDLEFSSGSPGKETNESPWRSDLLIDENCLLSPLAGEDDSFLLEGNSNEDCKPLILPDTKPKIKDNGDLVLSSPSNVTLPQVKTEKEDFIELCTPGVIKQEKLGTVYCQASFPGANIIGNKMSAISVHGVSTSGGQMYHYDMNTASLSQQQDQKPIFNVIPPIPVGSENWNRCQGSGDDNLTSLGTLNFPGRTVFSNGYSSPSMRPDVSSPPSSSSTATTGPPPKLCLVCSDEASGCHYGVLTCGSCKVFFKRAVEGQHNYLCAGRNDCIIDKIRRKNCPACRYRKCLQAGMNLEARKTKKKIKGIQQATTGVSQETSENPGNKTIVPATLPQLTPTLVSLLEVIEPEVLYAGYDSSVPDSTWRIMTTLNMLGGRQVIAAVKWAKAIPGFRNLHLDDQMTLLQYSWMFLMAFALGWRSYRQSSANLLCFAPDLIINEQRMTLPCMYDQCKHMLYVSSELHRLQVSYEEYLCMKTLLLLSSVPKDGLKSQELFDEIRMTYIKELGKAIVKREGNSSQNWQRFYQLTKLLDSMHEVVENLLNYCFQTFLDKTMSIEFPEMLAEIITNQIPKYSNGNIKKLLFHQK
Sequence of Cytochrome P450 3A4 (Homo sapiens) (P08684 whole entry, looked up): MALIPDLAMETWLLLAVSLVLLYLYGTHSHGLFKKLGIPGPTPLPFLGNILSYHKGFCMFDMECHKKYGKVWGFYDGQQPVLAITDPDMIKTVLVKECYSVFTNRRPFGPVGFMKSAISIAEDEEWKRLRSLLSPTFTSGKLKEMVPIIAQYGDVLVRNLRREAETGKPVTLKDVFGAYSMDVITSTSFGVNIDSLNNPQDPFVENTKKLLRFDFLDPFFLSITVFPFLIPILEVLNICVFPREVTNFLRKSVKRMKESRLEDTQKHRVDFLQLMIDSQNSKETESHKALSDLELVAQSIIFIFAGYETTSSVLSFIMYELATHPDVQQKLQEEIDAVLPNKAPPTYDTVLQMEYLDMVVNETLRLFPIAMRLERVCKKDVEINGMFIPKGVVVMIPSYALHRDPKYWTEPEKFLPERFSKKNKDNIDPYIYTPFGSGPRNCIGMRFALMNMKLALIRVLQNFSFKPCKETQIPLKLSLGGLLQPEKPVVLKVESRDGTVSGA
Sequence of Ubiquitin carboxyl-terminal hydrolase 1 (Homo sapiens) (O94782 whole entry, looked up): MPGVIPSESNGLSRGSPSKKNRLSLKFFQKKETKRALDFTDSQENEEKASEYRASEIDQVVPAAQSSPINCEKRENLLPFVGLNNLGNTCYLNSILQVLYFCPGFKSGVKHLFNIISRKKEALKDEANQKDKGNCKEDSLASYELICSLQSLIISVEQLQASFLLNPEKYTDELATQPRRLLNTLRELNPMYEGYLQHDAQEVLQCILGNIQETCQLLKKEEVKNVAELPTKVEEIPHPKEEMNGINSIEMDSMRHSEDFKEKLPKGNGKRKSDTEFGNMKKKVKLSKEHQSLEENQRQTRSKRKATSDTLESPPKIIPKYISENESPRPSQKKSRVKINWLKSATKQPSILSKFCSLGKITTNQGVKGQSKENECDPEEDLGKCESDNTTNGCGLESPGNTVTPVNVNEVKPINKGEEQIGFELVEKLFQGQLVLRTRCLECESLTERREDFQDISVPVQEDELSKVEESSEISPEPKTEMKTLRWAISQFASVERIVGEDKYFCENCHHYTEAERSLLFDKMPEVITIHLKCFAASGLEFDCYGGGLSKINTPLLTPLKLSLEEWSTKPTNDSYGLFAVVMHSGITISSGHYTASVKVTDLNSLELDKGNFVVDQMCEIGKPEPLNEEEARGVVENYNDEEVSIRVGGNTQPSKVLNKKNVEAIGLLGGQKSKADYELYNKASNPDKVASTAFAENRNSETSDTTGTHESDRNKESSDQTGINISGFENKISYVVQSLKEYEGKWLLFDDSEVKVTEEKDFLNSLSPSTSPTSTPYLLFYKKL
Sequence of Cytochrome P450 2C9 (Homo sapiens) (P11712 whole entry, looked up): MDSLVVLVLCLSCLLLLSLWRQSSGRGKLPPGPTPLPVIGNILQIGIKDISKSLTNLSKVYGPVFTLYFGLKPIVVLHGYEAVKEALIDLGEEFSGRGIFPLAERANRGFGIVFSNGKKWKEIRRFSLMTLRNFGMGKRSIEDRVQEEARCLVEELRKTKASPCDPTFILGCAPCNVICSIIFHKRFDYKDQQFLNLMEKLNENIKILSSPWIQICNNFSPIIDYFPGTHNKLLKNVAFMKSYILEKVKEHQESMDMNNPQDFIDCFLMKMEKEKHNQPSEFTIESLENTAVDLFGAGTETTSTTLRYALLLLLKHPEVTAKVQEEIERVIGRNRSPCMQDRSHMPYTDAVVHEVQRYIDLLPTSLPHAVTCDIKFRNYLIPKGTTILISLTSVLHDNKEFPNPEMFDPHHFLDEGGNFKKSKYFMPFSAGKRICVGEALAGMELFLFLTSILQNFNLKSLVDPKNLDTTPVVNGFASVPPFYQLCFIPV

CN1CCN(c2ncnc3ccc(-c4ccc5c(c4)OCO5)cc23)CC1
4.86%: max response [11, 21]
active: Potency [3] 2.51 µM | Potency [9] 7.94 µM | Potency [12] 0.282 µM | Potency [13] 0.562 µM | Potency [14] 0.158 µM
5.74%: max response [11, 22]
inactive: Potency [1] > 11.4 µM | activity change, negative = inhibition [2] -24.4% | activity change, negative = inhibition [4] -20.4% | activity, negative = inhibition [5] 6.89% | Potency [6] > 46 µM | outcome [7] | Potency [8] | Potency [10] | activity change, negative = inhibition [11] 4.95% | Potency [15] | Potency [16]

c1cncc(-c2cncnc2NC2CCNCC2)c1
inactive: Potency [1] > 11.4 µM | activity change, negative = inhibition [2] 11.1% | activity, negative = inhibition [5] 5.17% | Potency [17] > 46 µM | outcome [7] | Potency [8] | activity change, negative = inhibition [11] 6.71% | Potency [12] | Potency [13] | Potency [14] | Potency [15] | Potency [16]
15.6%: max response [11, 21]
active: Potency [3] 12.6 µM
20%: max response [11, 22]

c1ccc(Nc2cc(-c3ccoc3)ncn2)cc1
inactive: Potency [1] > 11.4 µM | activity change, negative = inhibition [2] -8.62% | activity change, negative = inhibition [4] -0.633% | activity, negative = inhibition [5] -2.05% | Potency [6] > 46 µM | outcome [7] | Potency [8] | activity change, negative = inhibition [18] -13.3% [at 2.29 µM] | activation [20] -8.49% | activity change, negative = inhibition [11] 8.08% | Potency [12] | Potency [13] | Potency [14] | Potency [15] | Potency [16]
active: Potency [3] 15.8 µM | Potency [19] 7.94 µM
22%: max response [11, 22]
15%: max response [11, 21]

Cn1c(=O)c(-c2cccs2)nc2cnc(OCc3ccccc3)nc21
active: Potency [3] 7.94 µM
inactive: Potency [1] > 11.4 µM | activity change, negative = inhibition [2] 16% | activity change, negative = inhibition [4] 22.3% | Potency [17] > 9.22 µM | Potency [6] > 46 µM | outcome [7] | Potency [8] | activity change, negative = inhibition [11] 6.88% | Potency [12] | Potency [13] | Potency [14] | Potency [15] | Potency [16]
20.6%: max response [11, 21]
29.6%: max response [11, 22]

CN(C)c1ncc2nc(-c3cc(F)cc(F)c3)c(=O)n(CCC#N)c2n1
inactive: Potency [1] > 11.4 µM | activity change, negative = inhibition [2] 4.37% | Potency [3] | activity change, negative = inhibition [4] 29.2% | activity, negative = inhibition [5] 2.22% | Potency [17] > 9.22 µM | outcome [7] | Potency [8] | Potency [18] | Potency [10] | activity change, negative = inhibition [11] 3.22% | Potency [12] | Potency [13] | Potency [14] | Potency [15] | Potency [16]
21.3%: max response [11, 22]
19.6%: max response [11, 21]

Cc1noc(C)c1-c1cncnc1NCc1cccnc1
4.31%: max response [11, 21]
5.44%: max response [11, 22]
inactive: Potency [1] > 11.4 µM | activity change, negative = inhibition [2] 1.35% | activity change, negative = inhibition [4] 4.9% | activity, negative = inhibition [5] 14.8% | Potency [17] > 46 µM | Potency [6] > 46 µM | outcome [7] | Potency [8] | Potency [10] | activity change, negative = inhibition [11] 2.36% | Potency [12] | Potency [13] | Potency [14] | Potency [15] | Potency [16]
active: Potency [9] 3.16 µM
